Experimental data: PubChem BioAssay AID602 (SRMLSC, 2007)
Hit rate of the full screen: of about 85,000 compounds, about 35 (0.04%) were called active.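 Rule for the calls: active = viability drop by adding the cancer drug above about 55%, with treated viability meeting a 40% cutoff (limit read from the data); inactive = the rest, inconclusive results apart.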 Many of the other results were omitted from the sample, so actives are more common in it than they were.

Assay: MRP1 drug-resistance reversers in H69AR cells – cell-based, doxorubicin co-treatment, primary screen (AID 602);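 for differential viability (reversal): larger differential means the compound sensitizes cells more to doxorubicin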
Conditions: CellTiter-Glo, 72 h, at 10 µM; for differential viability (reversal): stronger effect = higher value
[1] = H69AR cells + 2 uM doxorubicin, measured here: viability with 2 uM doxorubicin, stronger effect = lower value
[2] = H69AR cells, measured here: cytotoxicity without doxorubicin

SMILES | differential viability (reversal) (H69AR cells + 2 uM doxorubicin) | viability [1] [%] | viability [2] [%]
Cc1ccc(S(=O)(=O)NCC(=O)N2CCN(c3ccccn3)CC2)cc1 | 14.2% (inactive) | 87.1 | 101
O=C(NCCOc1ccccc1)c1ccccc1 | -3.69% (inactive) | 95.1 | 91.4
O=S(=O)(N1CCCCC1)N1CCNCC1 | -0.65% (inactive) | 101 | 100
Cc1cccc(C)c1OC(=O)CSc1nnc(-c2ccccc2)o1 | 9.93% (inactive) | 88.5 | 98.4
CC(C)(C)c1ccc(C(=O)NNC(=O)Cc2ccccc2)cc1 | 9.15% (inactive) | 85.9 | 95
CCCNC(=O)c1ccccc1NC(=O)CSCc1ccc(OC)cc1 | 16.1% (inactive) | 67.8 | 83.9
Cc1[nH]n(-c2cccc(Cl)c2)c(=O)c1/C=N/n1c(C)nc2ccccc2c1=O | -32.9% (inactive) | 62 | 29.1
O=C(Nc1ccc(Cl)cc1)c1cc2nc(C3CC3)cc(C(F)(F)F)n2n1 | 10.2% (inactive) | 69.3 | 79.5
CC1(C)OC(=O)N2CCc3ccccc3C21C (stereo unspecified) | 3.59% (inactive) | 88 | 91.6
CCCC1NC(=O)NC(C)=C1C(=O)OCC (stereo unspecified) | 2.9% (inactive) | 96.9 | 99.8
CCn1nccc1C(=O)Nc1ccc(Cl)c(Cl)c1 | 8.65% (inactive) | 68.4 | 77
COc1ccc(-n2nc(C(=O)NCC(=O)Nc3cccc(C)n3)c3ccccc3c2=O)cc1 | -0.23% (inactive) | 74.5 | 74.2
Cc1cc2nnc(SCC(=O)N3CCN(c4ccccc4)CC3)n2c(N)n1 | -1.47% (inactive) | 65.8 | 64.4
O=C(CN1CCCCC1)N1c2ccccc2Sc2ccc(C(F)(F)F)cc21 | -4.36% (inactive) | 91.2 | 86.8
CCOc1c(Br)cc(/C=C2\C(=O)N(CCC#N)N=C2C)cc1OC | -46.8% (inactive) | 73 | 26.2
CCOC(=O)c1ccc(COC(=O)CCc2nc(-c3ccccc3)c(-c3ccccc3)o2)cc1 | -11.9% (inactive) | 83.3 | 71.4
CO/N=C(/CS(=O)(=O)c1ccc(Br)cc1)c1ccc(OC)cc1 | -26.9% (inactive) | 58.3 | 31.4
COC(=O)CCSc1cc([N+](=O)[O-])cc2c1c(C1OCCS1)nn2-c1ccccc1 (stereo unspecified) | -2.64% (inactive) | 101 | 98.2
Cc1cccc(OCCCC(=O)Nc2ccc(S(=O)(=O)N3CCCC3)cc2)c1 | 6.98% (inactive) | 82.2 | 89.2
CCOC(=O)CSc1nc2ccc(C)cc2[nH]1 | 2.1% (inactive) | 87.3 | 89.4
CCOC(=O)c1cnn(Cc2ccccc2Cl)c1N | 4.58% (inactive) | 91.6 | 96.2
CC(CO)N1CCS(=O)(=O)CC1 (stereo unspecified) | 9.77% (inactive) | 83.8 | 93.6
COc1ccc(-c2cc(C(F)(F)F)nc(NCc3cccnc3)n2)cc1 | 1.23% (inactive) | 91.7 | 92.9
Cc1ccc(-n2c(SCC(=O)NCc3ccc4c(c3)OCO4)nnc2-c2cccnc2)c(C)c1 | -22.4% (inactive) | 57.5 | 35.1
O=C(c1ccccc1Oc1ccccc1)N1CCN(c2ccc(F)cc2)CC1 | 4.49% (inactive) | 95.8 | 100
O=C(CSc1nnc(-c2cccnc2)n1CCc1ccccc1)NCc1ccccc1 | 20.9% (inactive) | 68.7 | 89.6

SMILES | differential viability (reversal) (H69AR cells + 2 uM doxorubicin) | viability [1] [%] | viability [2] [%]
Cc1ccc2cc(CCNC(=O)c3ccc4c(c3)OCO4)c(=O)[nH]c2c1 | -5.04% (inactive) | 84.9 | 79.8
CCCc1nc2sc3c(c2c(=O)n1NC(=O)CCCl)CCCC3 | 11.4% (inactive) | 24.6 | 36
COC(=O)c1ccc(Sc2ccc(F)cc2)c(N)c1 | 11.2% (inactive) | 97.4 | 109
CCN1C(=O)/C(=C2/Sc3ccc(OC)cc3N2C)SC1=Nc1ccc(C)cc1 | -4.5% (inactive) | 70.6 | 66.1
COc1ccc(-c2cc(C(=O)NCc3ccco3)no2)cc1OC | 7.53% (inactive) | 92.6 | 100
COC(=O)c1sccc1NC(=O)CCC1CCCC1 | 11.8% (inactive) | 81.7 | 93.5
CCc1ccc2c(c1)C1(NN=C(c3ccccc3)S1)C(=O)N2 (stereo unspecified) | -18.7% (inactive) | 34 | 15.2
COC(=O)c1ccccc1NC(=O)CSc1nnnn1C | -8.64% (inactive) | 104 | 95.3
CC(C)=C1SC(N2CCN(c3cccc(C)c3)CC2)=NC1=O | 15.1% (inactive) | 81.8 | 96.9
CCn1nccc1C(=O)Nc1ccc(S(=O)(=O)NC23CC4CC(CC(C4)C2)C3)cc1 | -7.56% (inactive) | 84 | 76.5
COc1ccc(C(=O)Nc2nc(-c3ccc(S(=O)(=O)N4CCOCC4)cc3)cs2)cc1 | -4.07% (inactive) | 62.1 | 58
CCOC(=O)/C(C#N)=C\c1c(C)cc(C)c(COC(C)=O)c1C | 5.79% (inactive) | 89.3 | 95.1
CCCCC(C(=O)OCC(=O)c1ccc(OC)cc1)N1C(=O)c2ccccc2C1=O (stereo unspecified) | -8.79% (inactive) | 104 | 95
O=C(Nc1ccc(F)c(Cl)c1)C1CCN(S(=O)(=O)c2cccnc2)CC1 | 1.44% (inactive) | 70.3 | 71.8
O=C1C2C3C=CC(C4CC34)C2C(=O)N1/N=C/c1ccc(-c2ccccc2[N+](=O)[O-])o1 (stereo unspecified) | 16.1% (inactive) | 70.3 | 86.5
Cc1cc(C)n(-c2nnc(C)n2NC(=O)c2cccc(Cl)c2)n1 | -4.55% (inactive) | 92.7 | 88.1
CCCC(=O)C1CCN(Cc2ccccc2)CC1 | 1.73% (inactive) | 91.3 | 93
CCOC(=O)Cc1csc(NC(=O)CSc2nnc(-c3cccnc3)n2Cc2ccco2)n1 | 14.6% (inactive) | 85.7 | 100
CCN(c1ccccc1)S(=O)(=O)c1ccc(NC(=O)C(C)(C)C)cc1 | -29.8% (inactive) | 64.7 | 34.8
CC(c1ccccn1)N(CCN(C)C)C(=S)Nc1ccccc1F (stereo unspecified) | 16.9% (inactive) | 100 | 117
COC(=O)C1=C(Nc2ccc(OC)cc2)C=C(C)C(C(=O)OC)C1c1ccc(C)cc1 (stereo unspecified) | -22.3% (inactive) | 77.8 | 55.6
COc1cccc(OCc2cc(/C=N/NC(=O)c3nc(Cl)c(Cl)c(N)c3Cl)ccc2OC)c1 | -32.4% (inactive) | 52.1 | 19.7
CS(=O)(=O)N(CC(O)Cn1c2ccccc2c2ccccc21)c1cccc2ccccc12 (stereo unspecified) | -10.3% (inactive) | 12 | 1.71
CCNc1nc(NC(C)C)nc(OCCOC(=O)c2ccccc2)n1 | -9.76% (inactive) | 93.2 | 83.5
O=C(CN1CCSCC1)N/N=C/c1ccc(F)cc1 | 8.43% (inactive) | 90.1 | 98.5
CCN(CC)CCNC(=O)CCCCCn1c(=O)[nH]c2cc(C(=O)OC)ccc2c1=O | 10.3% (inactive) | 91.6 | 102

SMILES | differential viability (reversal) (H69AR cells + 2 uM doxorubicin) | viability [1] [%] | viability [2] [%]
Cn1ccs/c1=N\S(=O)(=O)c1ccc(C(C)(C)C)cc1 | 11.8% (inactive) | 77.6 | 89.4
COc1ccc(-c2nnc(SCC(=O)c3ccc4c(c3)OCCO4)o2)cc1 | 2.52% (inactive) | 99.1 | 102
CC(=O)c1cccc(NC(=O)N2CCCC2C(=O)NCCc2ccccc2)c1 (stereo unspecified) | 1.66% (inactive) | 89.9 | 91.5
O=C(COC(=O)c1n[nH]c2ccccc12)NCc1ccccc1 | 1.28% (inactive) | 95.4 | 96.7
COC(=O)CNC(=O)c1ccccc1F | -4.37% (inactive) | 89.6 | 85.2
COc1ccc(Nc2nc(=O)[nH]nc2C)cc1 | -5.85% (inactive) | 101 | 95.5
Nn1c(SCC(=O)NC2CCCC2)nnc1-c1ccccc1F | 13.3% (inactive) | 88.7 | 102
Cc1cc(O)cc(O)c1C(=O)Cc1cnn(-c2ccccc2)c1 | 13% (inactive) | 66.8 | 79.8
CCC(C)NC(=O)c1cc(Cl)ccc1OC (stereo unspecified) | 6.89% (inactive) | 83.6 | 90.5
Cc1ccc(F)c(NC(=O)CCc2ccccc2)c1 | 2.31% (inactive) | 95.5 | 97.8
Cc1cccc(NC(=O)C2CC(=O)OC23CCCC3)c1 (stereo unspecified) | 6.22% (inactive) | 95.5 | 102
CS(=O)(=O)N(CC(=O)Nc1ccc(Cl)c(Cl)c1)C1CCCCC1 | -18.2% (inactive) | 34.8 | 16.6
CCN(CC)C(=O)CN(c1cccc(OC)c1)S(=O)(=O)c1ccc(C)cc1 | -12.4% (inactive) | 94.7 | 82.3
COc1ccc(N2CCN(C(=O)CCc3nc(-c4ccc(C)cc4)no3)CC2)cc1 | 16.8% (inactive) | 81.6 | 98.4
Cc1ccc(NC(=O)Nc2ccc3oc(C)nc3c2)cc1 | -17% (inactive) | 91.5 | 74.5
CCOc1ccc(N=Cc2c(O)n(-c3cccc(C)n3)c(=O)c3ccccc23)cc1 | 10.8% (inactive) | 80.7 | 91.4
Cc1ccc(OCc2nnc(NC(=O)OCC(C)C)s2)cc1 | 9.33% (inactive) | 92.3 | 102
O=C(NCc1ccco1)c1ccc(Cn2c(=O)c3sccc3n(Cc3ccc(F)cc3)c2=O)cc1 | 11.8% (inactive) | 70.9 | 82.7
CC1CCN(S(=O)(=O)c2ccc(S(=O)(=O)NCc3ccco3)cc2)CC1 | -17.8% (inactive) | 93.1 | 75.4
CCN(CC)S(=O)(=O)c1cc([N+](=O)[O-])ccc1NNC(=O)Nc1ccccc1 | 0.11% (inactive) | 89.8 | 89.9
CCOc1ccc2c(c1)C(c1ccc(C)cc1)=NNC(c1ccc(C)cc1)=N2 | -43% (inactive) | 64 | 21
CC1(C)COC(c2cccn2Cc2ccccc2Cl)=N1 | 13.1% (inactive) | 90.7 | 104
Nc1ccc(-n2nncc2-c2ccco2)cc1 | 59.2% (active) | 39.6 | 98.8
CCc1c(C)sc(NC(=O)c2cccs2)c1C(N)=O | 4.09% (inactive) | 95.6 | 99.7
O=C(c1cccc(F)c1)N1CCC(O)(c2cccnc2)CC1 | 5.21% (inactive) | 82.9 | 88.1
